SENP6 inh: blocks the human protease SENP6; Recombinant SENP6 catalytic domain, aminoluciferin luminescence; Q9GZR1; hit rate 1.8% among 330,000; AID 2599; inhibition, % at 10 µM;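 active = inhibition above about 50% at the single tested dose, limit read from the data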;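 note: plate controls were DMSO wells with enzyme for no effect and DMSO wells lacking enzyme for full effect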
PPC-1+TRAIL kill: PPC-1 cancer cell killing with TRAIL present | PPC-1 cells + TRAIL, ATPLite viability luminescence | cell killing (% activity), % at 4 µM or 5 µM | hit rate 0.41% among 220,000 | AID 1443;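 active = cell killing above 50% in the first pass at 4 µM, then a duplicate retest at 5 µM averaging 50% or more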;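 note: plate controls were cells with TRAIL plus DMSO for no effect and medium-only wells lacking cells for full effect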
TRAIL sens C8: caspase-8 TRAIL sensitization. NB7+C8 cells + TRAIL, ATPlite viability luminescence. hit rate 1% among 360,000. inhibition (viability loss, TRAIL sensitization), % at 10 µM;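 active = compounds causing at least 50% loss of cell viability in the single-dose screen, relative to plate controls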
SENP8 block-1: blocks human SENP8 cleavage of Nedd8 substrate; recombinant SENP8, Nedd8 substrate fluorescence; inhibition, % at 20 µM; hit rate 0.64% among 360,000; in the data active = inhibition mostly above about 40%, no sharp cut-off; inactive = mostly below about 27%
SENP8 block-2: SENP8 protease inhibition; Q96LD8; purified SENP8, Z-RLRGG-aminoluciferin cleavage, luminescence; inhibition, % at 10 µM; hit rate 1.2% among 330,000; in the data active = inhibition above about 50%
SENP7 inh: SENP7 protease inhibition. Q9BQF6. recombinant SENP7, Z-RLRGG-aminoluciferin luminescence, 40 min. inhibition, % at 5 µM. hit rate 1.5% among 330,000;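 active = inhibition above about 50% at the single test dose, limit read from the data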;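 note: plate controls were DMSO with enzyme for no effect and no enzyme buffer wells for full effect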
Target sequence (Q9BQF6 706-1050 limits assumed): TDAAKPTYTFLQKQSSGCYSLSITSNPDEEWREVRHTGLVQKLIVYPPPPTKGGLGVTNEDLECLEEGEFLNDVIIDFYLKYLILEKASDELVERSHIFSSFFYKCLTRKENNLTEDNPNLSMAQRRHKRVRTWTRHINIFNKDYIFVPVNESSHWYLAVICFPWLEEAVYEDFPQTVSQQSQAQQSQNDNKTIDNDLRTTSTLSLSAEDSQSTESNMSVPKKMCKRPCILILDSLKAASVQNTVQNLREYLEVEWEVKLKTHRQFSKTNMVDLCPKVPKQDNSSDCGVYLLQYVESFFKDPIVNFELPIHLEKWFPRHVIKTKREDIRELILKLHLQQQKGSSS
SENP8 conf: human SENP8 inhibition, confirmed; Recombinant SENP8, Z-RLRGG-aminoluciferin luminescence, 60 min; inhibition, % at 12.5 µM; hit rate 40% among 6,200; AID 488912; shares compounds with SENP7 inh;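 active = mean inhibition across replicates above about 50%, limit read from the data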
SENP6 confirm: confirmation of human SENP6 protease inhibitors; hit rate 58% among 6,200; shares compounds with SENP7 inh; recombinant SENP6, Z-RLRGG-aminoluciferin luminescence; AID 488915; inhibition, % at 12.5 µM
SENP7 confirm: human SENP7 inhibition, confirmed; recombinant SENP7, Z-RLRGG-aminoluciferin luminescence, 40 min; shares compounds with SENP7 inh; hit rate 69% among 6,200; inhibition, % at 12.5 µM
Casp3 SENP sel: inhibits human caspase-3 in SENP selectivity test; shares compounds with SENP7 inh; purified caspase-3, Z-DEVD-aminoluciferin luminescence, 60 min; inhibition, % at 12.5 µM; hit rate 60% among 6,200; AID 488918;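 active = mean inhibition above about 50%, limit read from the data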;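 note: plate controls were enzyme with DMSO for no effect and wells without caspase-3 for full effect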
Target sequence (P42574 28-227 limits assumed): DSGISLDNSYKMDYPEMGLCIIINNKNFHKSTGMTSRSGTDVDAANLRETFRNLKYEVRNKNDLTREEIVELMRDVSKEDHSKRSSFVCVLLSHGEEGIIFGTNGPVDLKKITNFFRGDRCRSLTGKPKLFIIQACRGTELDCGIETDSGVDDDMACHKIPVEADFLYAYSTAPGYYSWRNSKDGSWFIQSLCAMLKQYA
SENP luc ctr: interferes with luciferase luminescence in SENP counter-screen; shares compounds with SENP7 inh; Pre-incubated SENP8/Z-RLRGG-aminoluciferin, luciferase luminescence interference; inhibition, % at 12.5 µM; hit rate 39% among 6,200; AID 488919;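 active = mean inhibition above about 50% when retested at one dose, limit read from the data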;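 note: plate controls were DMSO wells with completed reaction for no effect and substrate without enzyme for full effect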
Numbers without * were called inactive; i = inactive; · = not tested or not shown. Only some compounds are listed: those with a hit (about 3% of all), similar ones and a draw of the others.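 Rule for the calls, unless noted: active = mean inhibition above about 50% in the one-dose retest (limit read from the data); inactive = the rest.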

SMILES	SENP6 inh	PPC-1+TRAIL kill	TRAIL sens C8	SENP8 block-1	SENP8 block-2	SENP7 inh	SENP8 conf	SENP6 confirm	SENP7 confirm	Casp3 SENP sel	SENP luc ctr
COc1ccccc1N1CCN(/N=C/c2ccc([N+](=O)[O-])cc2)CC1	67.7*	·	-11.8	33.7	54.2*	63.6*	16.3	12.9	90.9*	48.1	5.8
O/C(=C\c1nc2ccccc2[nH]1)c1cccs1	60.8*	·	10.7	-99.0	33.5	20.4	40.4	74.1*	66.0*	38.5	45.9
O=C(NCc1ccco1)C1Cc2c(-c3cccc(F)c3)ccnc2O1 (centres undefined)	·	·	14.7	7.0	·	·	·	·	·	·	·
O=C(c1cccs1)N1CCCc2ccccc21	-12.6	-16.6	-8.6	9.4	-4.2	2.0	·	·	·	·	·
CCOc1cc(/C=N\NC(=O)c2ccc(NC(=O)C(C)(C)C)cc2)ccc1OC(=O)c1ccc(C)cc1	-11.2	12.1	15.4	11.4	-1.6	-4.6	·	·	·	·	·
CC(C)(C)N1C(=O)Cc2c1nc(N)c1c(N)nc(N3CCCCC3CO)c(C#N)c21 (centres undefined)	93.1*	-5.7	8.7	i	96.5*	94.2*	19.6	25.5	9.1	0.8	-0.3
Cc1oc2c(c1C(=O)c1ccccc1)C(=O)C(=O)c1ccccc1-2	82.9*	17.3	97.0*	98.6*	65.1*	42.5	-3.5	71.5*	49.3	4.7	-0.9
CC1CN(C(=O)COC(=O)Cc2c(Cl)cccc2Cl)CC(C)O1 (centres undefined)	-4.5	·	4.3	1.8	1.2	-5.4	·	·	·	·	·
O=C1CCCCC1Sc1nnc(-c2ccc3c(c2)OCO3)o1 (centres undefined)	80.4*	5.5	53.3*	-4.0	68.2*	73.1*	72.1*	72.3*	93.0*	88.6*	76.9*
c1ccc(-c2cncn2-c2ccccc2)cc1	-11.0	·	20.5	-0.3	-1.8	2.4	·	·	·	·	·
CSC1=NSC2=NC(=O)/C(=C/c3coc4ccccc4c3=O)C(=N)N12	·	15.8	-14.3	-422.3	·	·	·	·	·	·	·
CCOC(=O)N1CCN(C2=C(NS(=O)(=O)c3ccc(C)cc3)C(=O)c3ccccc3C2=O)CC1	63.7*	·	52.8*	82.3*	35.0	35.9	5.3	26.3	3.2	5.1	-7.0
Cc1ccc(NC(=O)Nc2ccc3c(c2)OCO3)cc1F	-1.4	·	27.9	3.0	-14.6	41.7	·	·	·	·	·
Cc1ccc(C)c(NC(=O)c2cc3ccccn3n2)c1	56.1*	5.4	20.0	3.9	27.3	33.3	35.4	36.4	73.6*	71.8*	59.5*
Cn1c(=O)c2c(SCC(=O)Nc3ccccc3F)nc(-c3ccccc3F)nc2n(C)c1=O	-16.9	·	10.3	-34.1	-6.4	13.1	·	·	·	·	·
COc1ccc(/C=N/Nc2nc3ccccc3o2)cc1O	45.3	44.5	46.7	-15.5	63.5*	72.6*	84.4*	84.0*	96.9*	82.1*	82.2*
CC(C)(c1ccccc1)c1ccc(OCc2ccc(C(=O)O)o2)cc1	72.6*	·	-2.5	17.7	60.5*	12.5	5.5	72.7*	73.2*	5.8	78.4*
Cc1ccc(S(=O)(=O)N2CCC(C(=O)NCCc3ccccc3)CC2)cc1	1.9	-5.4	-3.8	5.8	1.2	8.9	·	·	·	·	·
O=C(O)c1cc(N=Cc2c(O)c3ccccc3oc2=O)ccc1O	93.7*	·	4.4	-281.9	74.0*	90.9*	93.1*	86.0*	100.9*	37.6	94.8*
CC1=NC(=O)C(N=Nc2cccc(C(=O)O)c2)N1c1ccccc1 (centres undefined)	2.1	19.7	2.6	21.8	-14.2	-5.8	·	·	·	·	·
Cc1ccc(NC(=O)COC(=O)c2ccc([N+](=O)[O-])s2)c(C)c1	27.9	6.9	-2.4	39.5	43.2	17.8	·	·	·	·	·
CCc1cc(-c2ccc3c(c2)COc2c4ccccc4nn2-3)on1	80.6*	·	44.4	-428.1	89.0*	48.1	4.2	89.1*	93.8*	70.4*	20.2
COc1ccc(NC(=O)c2ccc(OC(F)F)cc2)cc1Cl	93.3*	36.8	42.0	-3.4	95.1*	97.4*	85.6*	95.3*	100.5*	91.9*	76.1*
O=C(COC(=O)c1ccccn1)c1cccc(Br)c1	-1.5	·	-9.4	-0.7	-22.0	-16.1	·	·	·	·	·
Cc1ncc(CSc2ccc(Cl)cc2)c(CO)c1O	-29.4	·	-20.1	-17.8	-0.8	-0.7	·	·	·	·	·
SMILES	SENP6 inh	PPC-1+TRAIL kill	TRAIL sens C8	SENP8 block-1	SENP8 block-2	SENP7 inh	SENP8 conf	SENP6 confirm	SENP7 confirm	Casp3 SENP sel	SENP luc ctr
COc1ccccc1C(=O)CSc1nccn1C	-9.8	·	6.1	6.9	-3.7	1.4	·	·	·	·	·
C/C(=N\Nc1nc2ccccc2s1)c1cccs1	60.2*	43.1	66.9*	-19.3	75.1*	83.9*	91.5*	91.0*	98.0*	60.3*	30.2
Cc1ccc(-c2nc3cc(NC(=O)C(C)C)ccc3o2)cc1C	94.6*	21.6	37.2	-280.4	92.3*	98.4*	4.8	23.1	12.2	76.7*	2.9
N/C(=N\OC(=O)COc1ccccc1Cl)c1ccccn1	·	22.3	21.1	17.5	·	·	·	·	·	·	·
Oc1ccc(-c2cc(-c3ccc(O)cc3)nc(-c3ccccc3)n2)cc1	-26.8	·	-8.6	-75.7	-6.8	1.9	·	·	·	·	·
CCN(CC)Cc1c(O)ccc2c(=O)c(-c3ccc4c(c3)OCCO4)coc12	-8.0	1.5	12.2	-483.8	-1.6	-1.2	·	·	·	·	·
N/C(=N\OC(=O)/C=C/c1ccccc1)c1ccc(Cl)cc1	-11.6	12.7	9.9	10.6	-11.9	11.1	·	·	·	·	·
O=C(O)c1ccc(N/N=C/c2c[nH]c3ccccc23)cc1	96.7*	·	17.9	-279.3	98.2*	100.4*	98.4*	99.6*	102.4*	96.5*	96.9*
N/C(=N\OC(=O)c1cccc(Br)c1)c1ccccc1	71.6*	7.0	88.9*	14.3	67.3*	86.0*	67.1*	73.2*	97.2*	81.7*	26.1
COc1cc(/C=C/c2nc3ccccc3s2)cc(OC)c1O	3.4	12.0	-7.9	-436.1	1.1	11.4	·	·	·	·	·
Oc1c(Cl)cc(CN2CCOCC2)c2cccnc12	8.6	·	36.9	10.8	4.6	-2.7	·	·	·	·	·
COc1ccc2o/c(=N\O)c(C(=O)Nc3ccccc3OC)cc2c1	-21.3	11.2	-7.7	-58.4	-10.6	-7.4	·	·	·	·	·
O=C(OCc1csc(-c2ccccc2)n1)c1cccs1	95.5*	13.4	4.6	20.0	91.5*	96.3*	96.7*	97.4*	101.3*	91.4*	90.3*
O=C1/C(=C/c2cccc([N+](=O)[O-])c2)Oc2cc(O)ccc21	67.4*	·	-7.0	-14.1	54.4*	45.4	3.9	7.7	20.3	7.6	34.5
O=C1OCC(c2ccc(Cl)s2)=C1c1ccccc1[N+](=O)[O-]	1.7	·	2.9	12.6	-3.0	0.1	·	·	·	·	·

Source: PubChem (Sanford-Burnham Center for Chemical Genomics)
